Hits are enriched below; roughly 5% of the tested compounds scored in any of these assays.
USP8 inh = blocks human USP8 ubiquitin-rhodamine cleavage | P40818 | purified USP8, Ub-rhodamine cleavage fluorescence, 30 min | inhibition, % at 20 µM | 47,000 compounds, 4.2% hits
USP10 block = inhibitors of human USP10 deubiquitinase | inhibition, % at 20 µM | 47,000 compounds, 1.1% hits | Q14694 | purified USP10, Ub-rhodamine fluorescence, 60 min
USP7 block = human USP7 deubiquitinase inhibition. Q93009. purified USP7, Ub-rhodamine cleavage fluorescence. inhibition, % at 20 µM. 47,000 compounds, 0.3% hits. AID 1645854
UCHL1 inh = inhibitors of human UCHL1 deubiquitinase; P09936; purified UCHL1, Ub-rhodamine cleavage fluorescence; inhibition, % at 20 µM; 47,000 compounds, 0.2% hits; AID 1645859
An asterisk follows results filed as active. No stated cut-off is given here; in the data, active means inhibition above about 30%; inactive means the rest.

SMILES | USP8 inh | USP10 block | USP7 block | UCHL1 inh
O=C(CSc1ccc2nnc(CCNS(=O)(=O)c3ccccc3)n2n1)N1CCCc2ccccc21 | -13 | -1 | -1 | -1
COc1cc2c(cc1OC)C(COc1cc(C)cc(C)c1)NCC2 (centres undefined) | 65* | -6 | -9 | -12
CC(=O)Nc1ccc(NC(=O)CN2CCC(c3nc4ccccc4[nH]3)CC2)cc1 | -6 | -2 | 1 | -6
COc1ccc(Cn2c(=O)[nH]c3cc(C(=O)NCCCN4CCN(c5cccc(Cl)c5)CC4)ccc3c2=O)cc1 | 83* | 60* | 12 | 6
Cn1c2ccccc2c(=O)c2c(=O)n(Cc3ccco3)c(C3CCCCC3)nc21 | 30* | -2 | 3 | 2
CCOC(=O)CCC(=O)Nc1c(C(=O)Nc2ccc3c(c2)OCCO3)oc2ccccc12 | -51 | -1 | 4 | 2
Cc1nc(-c2noc(-c3cccnc3)n2)cn1CC(=O)NC1CCCC1 | -2 | -3 | 0 | -6
COc1ccc(C)cc1NCC(=O)Nc1ncc(Cl)c(C)c1Cl | 36* | -5 | -12 | -9
Oc1sc(C=Nc2cc(Cl)ccc2Cl)c2ccccc12 | 47* | -10 | -5 | -9
CSCCC(NC(=O)COc1ccc(Cl)cc1)c1nc2ccccc2[nH]1 (centres undefined) | -11 | -10 | -22 | -5
O=S1(=O)NC2(CCN(Cc3ccc(N4CCCC4)cc3)CC2)Nc2ccccc21 | 11 | -2 | -2 | 2
CN(C)c1ccc(CN2CCOC[C@H]2c2ncc(-c3cccnc3)[nH]2)cc1 | 33* | -1 | -35 | 9
O=C(CSc1ccc2nnc(-c3cccc(F)c3)n2n1)N1CCCc2ccccc21 | 38* | 11 | 21 | 3
COCCOc1ccc(C(=O)N[C@H](C)c2nc3cc(-c4ccccc4F)ncn3n2)cc1 | 3 | 5 | 0 | -1
Cc1nc(N2CCC(C)CC2)ncc1-c1cc(=O)[nH]c(N2c3ccccc3CC2C)n1 (centres undefined) | 44* | 4 | 7 | 6
O=C(Cn1c(=O)c2ccccc2n(CC(=O)Nc2ccc(F)c(Cl)c2)c1=O)NCc1ccco1 | 44* | 15 | 7 | 3
O=C(CC1c2ncccc2C(=O)N1c1ccccc1)NCc1ccccc1F (centres undefined) | -1 | -1 | 3 | 1
O=C(Cn1c(=O)n(-c2ccc(CC(=O)NC3CCCC3)cc2)c(=O)c2ccccc21)Nc1ccccc1[N+](=O)[O-] | 80* | 44* | 0 | 2
Cc1nc(N2CCN(c3ccc(Cl)cc3)CC2)c2oc3ccccc3c2n1 | 63* | 18 | 12 | 2
COC(=O)CCCNC(=O)C1c2ccccc2C(=O)N(Cc2ccccc2)C12CCCC2 (centres undefined) | 45* | -5 | -6 | -2
O[C@H]1[C@H](NCc2ccccc2)[C@@H](c2cccnc2)C[C@H]1O | -1 | 0 | 0 | 0
COC(=O)C1C(c2ccc(OC)cc2)C2(C(=O)c3ccccc3C2=O)C2C=Cc3ccccc3N12 (centres undefined) | -200 | -4 | -169 | -155
O=C1C(=O)N(c2nc3ccc(F)cc3s2)C(c2ccc(F)cc2)/C1=C(\O)c1ccc(F)cc1 (centres undefined) | -40 | 61* | 15 | 2
O=C(COc1ccccc1)Nc1cnc(-c2ccc(Cl)cc2)nc1 | 78* | 3 | -1 | 0
Cc1ccc(-c2cc(C(=O)Nc3ccc4c(c3)OCCO4)c3ccccc3n2)o1 | 28 | 0 | -16 | 8
SMILES | USP8 inh | USP10 block | USP7 block | UCHL1 inh
COc1ccc(NC(=O)Cn2c(=O)n(C3CCCCC3)c(=O)c3ccccc32)cc1 | 12 | 6 | 0 | 2
CCOc1ccc(-n2c(=O)c3sccc3n(CC(=O)Nc3cccc(C)c3)c2=O)cc1 | 22 | 41* | 5 | 0
Cc1cc(=O)[nH]c(Sc2c(-c3ccccc3)c3cc([N+](=O)[O-])ccc3[nH]c2=O)n1 | -34 | 15 | -135 | 3
O=C(Nc1ccc2c(c1)OCO2)c1[nH]nc2c1CCc1ccccc1-2 | 85* | 11 | 0 | 9
Cc1ccccc1Cn1ccc(NS(=O)(=O)c2cn(C)nc2C)n1 | -3 | 3 | -2 | -1
O=S1(=O)CCN(CC2CCCO2)c2c(Oc3ccccc3)nc(F)c(Cl)c21 (centres undefined) | 92* | 5 | -149 | 9
Cc1sc(NC(=O)CN(C)C2CCCCC2)nc1-c1ccc2c(c1)CCN2C(=O)c1ccccc1F | 38* | -3 | -30 | -5
COc1cccc(-c2nc3c(s2)CN(C(=O)CCC2CCCC2)CC3)c1 | 7 | 11 | -31 | 3
CC1=C(C(=O)Nc2cccnc2)C(c2cccc(OCc3ccccc3)c2)n2nnnc2N1 (centres undefined) | 37* | 18 | 3 | -3
CNC(=O)c1cnc(C2CCCCN2C(=O)c2ccccc2)s1 (centres undefined) | 1 | 2 | 1 | 2
O=C(Nc1ccccc1Cl)C1Cc2ccccc2CN1C(=O)c1ccccc1 (centres undefined) | 36* | -10 | -16 | -3
CC1(c2ncc(CNC(=O)c3ccn[nH]3)cn2)CCCCO1 (centres undefined) | -3 | -2 | 3 | 0
O=C(Cc1ccc(-n2c(=O)c3ccccc3n(CC(=O)Nc3ccc(Cl)cc3Cl)c2=O)cc1)NCc1ccco1 | 56* | 46* | 14 | 2
Cn1c(=O)c(N2CCN(C(=O)c3cccc(F)c3)CC2)nc2ccccc21 | 0 | 1 | -4 | 0
Cc1ccc(C)c(NC(=O)Cn2cccc(S(=O)(=O)N3CCC(C)CC3)c2=O)c1 | -14 | -2 | -64 | -2
Cc1ccc(CNc2nc(N3CCN(CCO)CC3)nc3c2cnn3C)cc1 | -4 | -3 | 1 | -2
CNc1nc2c(c(=O)n1-c1ccccc1OC)CCN(S(=O)(=O)c1ccccc1)C2 | -14 | 0 | -4 | -4
CC1(C)CC(=O)C2=C(C1)Nc1ccccc1N(C(=O)C(F)(F)F)C2c1cccs1 (centres undefined) | 89* | -3 | -3 | 9
CN1[C@@H](CCC(=O)N2CCC(O)CC2)CNC(=O)[C@@H]2[C@H]1CCN2Cc1ccc(F)cc1 | 38* | -4 | -2 | 10
CN(Cc1ccccc1)C(=O)Cn1c(=O)[nH]c2c(-c3ccccc3F)c[nH]c2c1=O | 11 | -3 | 4 | -4
Cc1cc(F)ccc1NC(=O)c1cc(S(=O)(=O)N2CCCCC2)c[nH]1 | 11 | 4 | 7 | 1
COc1ccc(-c2cn3c(-c4ccccc4)c(-c4ccccc4)nc3n2-c2ccccc2)cc1 | 80* | 4 | 2 | 1
CCN(CC)C(=O)C1Cn2ccnc2C2(CCN(C(=O)NCCc3ccccc3)CC2)O1 (centres undefined) | 2 | 2 | -3 | -1
Cc1nn(-c2ccccc2)c2[nH]c(=O)c(CNc3ccccc3)cc12 | 4 | 3 | 8 | 0
O=C(COc1cccc(-c2noc(-c3ccccc3)n2)c1)N1CCCC1 | 5 | -1 | -12 | 6
c1ccc2c(c1)CCN(c1ncnc3c1[nH]c1ccccc13)C2 | 44* | 2 | 13 | 4
